# Screening data from PubChem BioAssay.
# Rows were chosen to be rich in hits. Some 3.6% of all compounds tested hit in one or more screens of this group.
# WT yeast gro inh: growth inhibition of WT yeast, mitochondrial fusion screen; mitochondrial fusion phenotypic screen, WT strain; 2.1% of 190,000 active; inhibition, % at 10 µM; in the data active = inhibition above about 58%; tested in S. cerevisiae
# HCT116 bCat-KO: beta-catenin-lacking colon tumor cell growth suppression; AID 818; 1.5% of 140,000 active; HCT116 beta-catenin knockout viability, CellTiter-Glo, 60 h; active compounds read low; viability, % at 10 µM;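 active = viability at or under a set limit, the compound median less 4 SD, cut at about 6% in these data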
# hDAT+cocaine: changed human dopamine transporter uptake under cocaine IC80; Q01959; LLC-PK1 hDAT cells, [14C]-dopamine uptake with cocaine IC80; actives deviate in either direction; B-score at 10 µM; 1.3% of 110,000 active;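 active = Z score or B-score, a plate-position-corrected score, falls beyond the plate's 99.7% confidence bounds, in either direction; inactive = both scores lie inside the 99.7% bounds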
# Target sequence (Q01959 whole entry, looked up): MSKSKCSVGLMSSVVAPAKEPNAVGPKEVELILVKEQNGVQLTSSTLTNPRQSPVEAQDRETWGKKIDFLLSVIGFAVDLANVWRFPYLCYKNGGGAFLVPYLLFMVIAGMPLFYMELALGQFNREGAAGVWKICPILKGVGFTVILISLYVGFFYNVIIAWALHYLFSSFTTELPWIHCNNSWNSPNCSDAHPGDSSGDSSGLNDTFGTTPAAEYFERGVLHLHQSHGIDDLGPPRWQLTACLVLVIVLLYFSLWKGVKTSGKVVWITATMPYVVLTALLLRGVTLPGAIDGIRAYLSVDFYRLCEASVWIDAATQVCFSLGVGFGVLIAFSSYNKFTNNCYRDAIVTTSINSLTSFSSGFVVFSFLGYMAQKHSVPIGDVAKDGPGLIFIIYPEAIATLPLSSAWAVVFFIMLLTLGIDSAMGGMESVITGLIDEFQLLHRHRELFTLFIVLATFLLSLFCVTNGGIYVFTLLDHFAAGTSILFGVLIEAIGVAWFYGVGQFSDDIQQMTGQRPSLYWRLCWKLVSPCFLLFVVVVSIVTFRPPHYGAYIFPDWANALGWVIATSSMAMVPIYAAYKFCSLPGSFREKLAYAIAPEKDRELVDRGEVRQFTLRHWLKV
# HCT116 PTEN-null: suppresses growth of cells with PTEN deletion; HCT116 PTEN-null viability, CellTiter-Glo, 60 h; active compounds read low; viability, % at 10 µM; 1.2% of 140,000 active;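 active = viability at or below a set limit, 4 SD under the median of all tested compounds, cut at about 3.7% in these data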;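 also: PTEN knockout HCT116 line with beta catenin targeted HCT116 as companion control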
# Numbers stand for hits; - = inactive; . = no result given.
SMILES,WT yeast gro inh,HCT116 bCat-KO,hDAT+cocaine,HCT116 PTEN-null
COCCNC(=O)Cn1c(=O)n(CCC(=O)NCCc2ccccc2)c(=O)c2ccccc21,-,-,.,-
CCOC(=O)c1sc(NC(=O)Nc2ccc(Cl)cc2)cc1C,85,5.2,-,-
COc1ccc(NC(=S)N2CCN(C(c3ccccc3)c3ccccc3)CC2)c(OC)c1,69,.,.,.
CC1=C(C(=O)OCc2ccccc2)C(c2ccccc2OS(=O)(=O)c2ccc(C)cc2)NC(=O)N1CCCC(=O)O (centres undefined),.,.,2.5,.
COc1cc(/C=c2\sc3n(c2=O)CCCN=3)ccc1O,-,-,-,-
O=C(CSc1nc2ccccc2o1)Nc1nc(-c2ccccc2)cs1,63,-,.,-
Cn1cccc1/C=C1/SC(=S)N(CC(=O)O)C1=O,-,.,-,.
O=C(NCc1ccco1)c1nnc(Cc2ccc(Cl)cc2)o1,-,-,2.6,-
C#CCN(C)CC/C=C1\c2ccccc2CSc2ccccc21,70,-,-,-
C=CCOC(=O)C1=C[C@@H](C2CCCCC2)C[C@@H](OCc2ccc(CO)cc2)O1,-,.,-,.
Cc1ccc(/C=N/n2c(C)nc3ccccc3c2=O)s1,-,.,.,.
COc1cc(/C=N/NC(=Nc2ccc(C)cc2)c2nc3ccccc3s2)ccc1O,75,-,-,-
C=CCNC(=S)N/N=C/c1ccc(C(C)(C)C)cc1,76,.,.,.
COC(=O)c1ccc(C(=O)NC(=S)Nc2ccc3nc(SC)sc3c2)cc1,-,0.9,.,1.5
CCOCCn1c(CN2CCCC(C)C2)nc2c1c(=O)n(C)c(=O)n2C (centres undefined),.,.,-,.
COCCNC(=S)N/N=C(\C)c1ccccc1O,-,4.2,.,-
O=C(NCc1cccnc1)/C(=C/c1ccc(-c2cccc(C(F)(F)F)c2)o1)NC(=O)c1ccccc1,-,-,.,-
Cc1csc(NC(=O)c2cn3ccccc3n2)n1,-,.,.,.
O=C(N/N=C1\CC2CC=CC12)c1ccc(Br)cc1 (centres undefined),-,.,.,.
C#CCNC(=O)C1=C[C@H](c2csc3ccccc23)C[C@H](OCCCCO)O1,-,.,-,.
O=c1[nH]c2c(s1)C(c1ccccc1)C1C3CCC(C3)C1S2 (centres undefined),-,-,-,-
COc1cccc(N2CCN(c3ncnc4c3[nH]c3ccccc34)CC2C)c1 (centres undefined),65,4.7,-,-
N#Cc1ccc(C(=O)Nc2ccc([N+](=O)[O-])cc2)c(F)c1,-,.,.,.
COc1cccc(/C=N/Nc2nc3ccccc3n3cnnc23)c1O,-,5.8,.,-
O=C(NCCN1CCOCC1)c1cc(Cl)ccc1[N+](=O)[O-],-,-,.,-
SMILES,WT yeast gro inh,HCT116 bCat-KO,hDAT+cocaine,HCT116 PTEN-null
COC1(C)CC2C(CC1OC(=O)c1cc([N+](=O)[O-])cc([N+](=O)[O-])c1)C2(C)C (centres undefined),76,-,.,-
S=C(Nc1ccc(Br)cc1)NC1CCCC1,-,-,.,-
Cc1ccc(C(=O)Nc2ccccc2Oc2ccccc2)cc1[N+](=O)[O-],61,-,-,-
COc1ccc(C2/C=C\CN(C(=O)c3ccc(C)cc3)[C@H](Cc3ccccc3)C(=O)N2Cc2ccc(F)cc2)cc1 (some centres undefined),.,.,-,.
CC(=O)Nc1ccc(/C=N/NC(=O)CNC(=O)c2ccccc2)cc1,-,.,.,.
COc1cc(NC(=O)CCNS(=O)(=O)c2ccc3c(c2)CCC(=O)N3)cc(OC)c1,-,-,.,-
Cc1cc(Cl)ccc1OCc1n[nH]c(=S)n1C1CCCCC1,94,-,-,-
COc1ccc(NC(=O)CSc2nnc(-c3ccccn3)n2N)cc1,-,-,2.5,-
COc1cc(C(=O)NC(=S)Nc2ccc(N3CCCC3)cc2)cc(OC)c1OC,-,-,.,-
O=C(Nc1nnc(C(F)(F)F)s1)c1ccc(Br)s1,63,.,.,.
COc1ccccc1NC(=S)N(Cc1cccs1)C1CCCC1,74.9,.,.,.
Cc1ccc(N(C(C)C(=O)NCc2ccncc2)S(C)(=O)=O)cc1C (centres undefined),-,.,.,.
FC(F)Sc1ccc(NC(=S)NC2CCCCC2)cc1,-,-,-,-
COc1cccc(/C=N/NC(=O)c2c(-c3ccccc3)noc2C)c1O,-,5.8,-,-
CC(C)(C)NC(=S)NC(=O)C12CCC3CC(CC(C3)C1)C2,73,.,.,.
COC(=O)CCC(=O)COc1ccc(OC)cc1C#N,91,-,-,-
Cc1cnn(C(=S)NCc2ccc(Cl)cc2)c1,68,-,-,-
CS(=O)(=O)N(CC(=O)NCc1ccc2c(c1)OCO2)c1ccc(Cl)cc1,80,-,.,-
C=C(C)C1Cc2c(C)nn(-c3cccc4ccccc34)c2C1 (centres undefined),86,-,-,-
CC(C)(C)NC(=O)COC(=O)CNC(=O)c1cc(Cl)cc([N+](=O)[O-])c1,-,-,.,-
O=C(NNC(=S)NC1CCCCC1)c1sc2ccccc2c1Cl,-,-,.,-
CCOC(=O)c1c(C)[nH]c(C)c1C(=O)CSc1nnc(-c2ccncc2)n1Cc1ccccc1,-,-,-,-
CN(C)c1ccc(Cl)cc1N,-,.,.,.
CCOc1ccc(NC(=S)NCCCc2ccccc2)cc1,69.8,.,.,.
COc1ccccc1CN(C)CC(=O)Nc1ccc(Cl)cc1F,-,.,.,.
SMILES,WT yeast gro inh,HCT116 bCat-KO,hDAT+cocaine,HCT116 PTEN-null
CCSC1=NC(C)(C)C=C(/C=C/c2ccc(Cl)cc2Cl)N1,59.9,-,-,-
Cc1cc(C)n(-c2nc(Nc3ccccc3)nc(-n3nc(C)cc3C)n2)n1,-,-,-,-
COC(=O)Cc1ccc(N(Cc2ccccc2F)S(=O)(=O)c2ccc(C)cc2)cc1,72,-,.,-
COc1cc(C=O)ccc1OCC(=O)NC(C)(C)C,-,.,.,.
CC(C)(C)NC(=O)C12CC3CC(CC(Cl)(C3)C1)C2,-,-,.,-
C#CCSc1cc(C(F)(F)F)nc(-c2ccccn2)n1,-,.,.,.
CC[C@@H](C)C(NC(=O)OC(C)(C)C)c1cn([C@@H](Cc2ccc(O)cc2)C(=O)N2CCN(C(=O)OC(C)(C)C)CC2)nn1 (some centres undefined),-,.,2,.
CC(C)(C)C(=O)C[n+]1ccc(C(N)=O)cc1,-,-,.,-
C=CCc1cc(/C=C2/NC(=O)N(CC)C2=O)cc(OCC)c1OCc1ccc(C(=O)O)cc1,-,-,.,-
C=CCNC(=S)NNC(=O)COc1ccc2cc(Br)ccc2c1,59,.,.,.
c1ccc2c(c1)sc1nnnn12,66.2,-,.,-
CC1CCCN(C(=O)N2c3ccccc3Sc3ccccc32)C1 (centres undefined),69,-,-,-
CCCCNC(=S)Nc1ccc(Oc2ccccc2)cc1,65.1,.,.,.
CN1CCN(C(=O)CSc2nc(-c3cccs3)cc(-c3cccs3)c2C#N)CC1,-,3.1,-,-
Cc1cc(C)c(N=C2CCCN2Cc2ccccc2)c(C#N)c1,-,-,3,-
CCC(NC(=O)NCc1ccccc1)(C(F)(F)F)C(F)(F)F,-,-,.,-
O=C(CCc1nnc(C2CCCCC2)o1)NCc1cccc(-n2cccn2)c1,-,.,.,.
